Reference: PubChem BioAssay AID2405 (Southern Research Specialized Biocontainment Screening …, 2010)
Calls of active or inactive are those of the source. How the calls were made is not given here.

Assay: anti-RSV activity of probe candidates, cell-based (AID 2405)
Settings: RSV cytopathic effect inhibition, HEp-2 cells, stronger effect = higher value; at 100 µM unless noted

Maximum inhibition, inactive:
CCCN1CCN(CCCNC(=O)c2cc3c(s2)-c2c(C)cccc2OC3)CC1 0.38% [at 0.2 µM]
Oc1ccccc1C(Nc1nccs1)c1ccc2cccnc2c1O (stereo not drawn) 4.97% [at 12.5 µM]
C=CCN(C(=O)c1ccccc1Cl)c1nc(-c2ccc(OC)cc2)cs1 7.65%
OC1c2c(F)cccc2N=C2CCCN21 (stereo not drawn) 0.86%
Cc1cccc2c(=O)n3c(nc12)CCC3 1.55% [at 0.2 µM]
COc1cccc(C(NC(=O)c2ccccc2)c2ccc3cccnc3c2O)c1 (stereo not drawn) 3.45% [at 12.5 µM]
O=C(Nc1nc(-c2ccc(Cl)cc2)cs1)c1ccc(Cl)cc1 2.44%
O=C(CSc1nc2ccccc2c(=O)n1-c1ccccc1)Nc1ccc2c(c1)CCC2 18.8% [at 12.5 µM]
Nc1ccc2nc3n(c(=O)c2c1)CCC3 1.81% [at 12.5 µM]
Cc1cccc2c1-c1sc(C(=O)NCCCN3CCC(C)CC3)cc1CO2 0.67% [at 0.2 µM]
O=C(CSc1nc2ccccc2c(=O)n1-c1ccc(F)cc1)Nc1ccc2c(c1)CCC2 2.76%
O=C(CSc1nc2ccccc2c(=O)n1-c1ccc(F)cc1F)Nc1ccc(N2CCOCC2)cc1 1.49%
COc1ccc(-c2csc(N(CCCN(C)C)C(=O)c3ccccc3Cl)n2)cc1 0.91% [at 6.25 µM]
Cc1cc(OC(=O)c2c(F)cccc2F)n(Cc2ccccc2)n1 0.49% [at 3.13 µM]
O=C(CSc1nc2cccc(I)c2c(=O)n1-c1ccccc1)Nc1ccc2c(c1)CCC2 5.17%
CN(C)CCCNC(=S)N1CCN(c2nc(-c3ccccc3)cs2)CC1 5.31% [at 25 µM]
COc1ccc(NC(=O)CSc2nc3ccccc3c(=O)n2-c2ccc(F)cc2)cc1 18.6%
O=c1c2cccc(Cl)c2nc2n1CCC2 1.74% [at 50 µM]
CC1CCCN(CCCNC(=O)c2cc3c(s2)-c2ccccc2OC3)C1 (stereo not drawn) 3.5% [at 25 µM]
CC1CC(C)CN(CCCNC(=O)c2cc3c(s2)-c2ccccc2OC3)C1 (stereo not drawn) 1.49% [at 25 µM]
O=[N+]([O-])c1ccc2c(c1)C(O)N1CCCC1=N2 (stereo not drawn) 2.6% [at 12.5 µM]
CCOC(=O)C1(Cc2ccccc2C(F)(F)F)CCN(C2CCN(C(C)C)CC2)CC1 0.09% [at 0.2 µM]
COc1ccc(-c2csc(N(CCCN(C)C)C(=O)c3ccccc3F)n2)cc1 5.17%
CCN(CC)CCCNC(=S)N1CCN(c2nc(-c3ccccc3)cs2)CC1 1.02% [at 0.2 µM]
COc1ccc(-c2csc(NC(=O)c3ccc(Cl)cc3)n2)cc1 0.97% [at 25 µM]
O=c1c2cc([N+](=O)[O-])ccc2nc2n1CCC2 1.3%
Cc1cccc2c1-c1sc(C(=O)NCCCN3CCCC(C)C3)cc1CO2 (stereo not drawn) 1.01% [at 0.78 µM]
O=C(Nc1nc(-c2ccccc2)cs1)c1ccccc1Cl 45.7% [at 12.5 µM]
